Reference: the supplement of paper PMC10037445
The full ranking holds about 2,900 compounds; the median of “NF-kB SEAP reporter activity, fold change vs agonist alone” is about 0.99, and the highest 2% start at about 2.6. The sample as a whole holds a higher share of the highest values than the screen did.

Assays:
RAW-Dual [1] = test: NF-kB SEAP reporter activity, fold change vs agonist alone; cytotoxicity flag (confluency mask): not cytotoxic; higher = enhanced NF-kB activity
Summary of the method: (§1)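 Library stock was pin-tooled at 50 nL into 384-well plates of RAW-Dual macrophages (50,000 cells/well, DMEM), followed 1 h later by a PRR agonist, and the cells were kept at 37 °C, 5% CO2. Supernatant collected after 20 hours was read for IRF by QuantiLuc luminescence and for NF-κB by QuantiBlue absorbance at 620 nm. Reporter activity is fold change over agonist-alone wells, and a well counted as cytotoxic when its IncuCyte confluency was below 70% of agonist controls in both mask sets.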

RAW-Dual [2] = test: NF-kB SEAP reporter activity, fold change vs agonist alone; higher = enhanced NF-kB activity; details: library stock concentration (final ~1000-fold dilution): 10 mM
Summary of the method: as §1

[3] = agonist: ODN 1826 (TLR9) 0.5 ug/mL
[4] = agonist: Pam2CSK4 (TLR2/6) 0.1 ug/mL
[5] = agonist: Pam3CSK4 (TLR2/1) 0.1 ug/mL
[6] = cytotoxicity flag (confluency mask): not cytotoxic, agonist: Imiquimod (TLR7) […]
[7] = cytotoxicity flag (confluency mask): not cytotoxic, agonist: MPLA (TLR4) […]

## Cc1n[nH]c2ncc(C(=O)N3CCCC3c3ccc(Cl)cc3)cc12 (centres undefined) (library stock concentration (final ~1000-fold dilution): 10 mM)
RAW-Dual [1]; agonist: LPS (TLR4) 0.1 ug/mL
  NF-kB SEAP reporter activity: 2.51
RAW-Dual [1]; [3]
  NF-kB SEAP reporter activity: 2.07
RAW-Dual [1]; [4]
  NF-kB SEAP reporter activity: 1.61
RAW-Dual [1]; [5]
  NF-kB SEAP reporter activity: 2.59

## Cc1n[nH]c2ncc(C(=O)N3CCCC3c3ccc(Cl)cc3)cc12 (centres undefined)
RAW-Dual [2]; [6]
  NF-kB SEAP reporter activity: 1.44
RAW-Dual [2]; [7]
  NF-kB SEAP reporter activity: 1.77

## COC(=O)NC(C(=O)N1CCCC1c1ncc(-c2ccc(-c3ccc(-c4cnc(C5CCCN5C(=O)C(NC(=O)OC)C(C)C)[nH]4)cc3)cc2)[nH]1)C(C)C (centres undefined) (library stock concentration (final ~1000-fold dilution): 10 mM)
RAW-Dual [1]; agonist: LPS (TLR4) 0.1 ug/mL
  NF-kB SEAP reporter activity: 1.88
RAW-Dual [1]; [3]
  NF-kB SEAP reporter activity: 0.935
RAW-Dual [1]; [4]
  NF-kB SEAP reporter activity: 0.867
RAW-Dual [1]; [5]
  NF-kB SEAP reporter activity: 0.8

## COC(=O)NC(C(=O)N1CCCC1c1ncc(-c2ccc(-c3ccc(-c4cnc(C5CCCN5C(=O)C(NC(=O)OC)C(C)C)[nH]4)cc3)cc2)[nH]1)C(C)C (centres undefined)
RAW-Dual [2]; [6]
  NF-kB SEAP reporter activity: 1.24
RAW-Dual [2]; [7]
  NF-kB SEAP reporter activity: 1.31

## Cn1ncc(Cl)c1-c1cc(C(=O)NC(CN)Cc2cccc(F)c2)sc1Cl (centres undefined)
RAW-Dual [2]; [6]
  NF-kB SEAP reporter activity: 1.39
RAW-Dual [2]; [7]
  NF-kB SEAP reporter activity: 1.77

## Cn1ncc(Cl)c1-c1cc(C(=O)NC(CN)Cc2cccc(F)c2)sc1Cl (centres undefined) (library stock concentration (final ~1000-fold dilution): 10 mM)
RAW-Dual [1]; agonist: LPS (TLR4) 0.1 ug/mL
  NF-kB SEAP reporter activity: 1.53
RAW-Dual [1]; [3]
  NF-kB SEAP reporter activity: 1.27
RAW-Dual [1]; [4]
  NF-kB SEAP reporter activity: 1
RAW-Dual [1]; [5]
  NF-kB SEAP reporter activity: 1.15

## CCCC(NC(=O)C1C2CCCC2CN1C(=O)C(NC(=O)C(NC(=O)c1cnccn1)C1CCCCC1)C(C)(C)C)C(=O)C(=O)NC1CC1 (centres undefined)
RAW-Dual [2]; [6]
  NF-kB SEAP reporter activity: 0.65
RAW-Dual [2]; [7]
  NF-kB SEAP reporter activity: 1.02

## CCCC(NC(=O)C1C2CCCC2CN1C(=O)C(NC(=O)C(NC(=O)c1cnccn1)C1CCCCC1)C(C)(C)C)C(=O)C(=O)NC1CC1 (centres undefined) (library stock concentration (final ~1000-fold dilution): 10 mM)
RAW-Dual [1]; agonist: LPS (TLR4) 0.1 ug/mL
  NF-kB SEAP reporter activity: 1.3
RAW-Dual [1]; [3]
  NF-kB SEAP reporter activity: 0.887
RAW-Dual [1]; [4]
  NF-kB SEAP reporter activity: 0.68
RAW-Dual [1]; [5]
  NF-kB SEAP reporter activity: 0.601

## Nc1nc(F)nc2c1ncn2C1OC(CO)C(O)C1O (centres undefined)
RAW-Dual [2]; [6]
  NF-kB SEAP reporter activity: 0.92
RAW-Dual [2]; [7]
  NF-kB SEAP reporter activity: 0.844

## Nc1nc(F)nc2c1ncn2C1OC(CO)C(O)C1O (centres undefined) (library stock concentration (final ~1000-fold dilution): 10 mM)
RAW-Dual [1]; agonist: LPS (TLR4) 0.1 ug/mL
  NF-kB SEAP reporter activity: 1.1
RAW-Dual [1]; [3]
  NF-kB SEAP reporter activity: 1.03
RAW-Dual [1]; [4]
  NF-kB SEAP reporter activity: 1.06
RAW-Dual [1]; [5]
  NF-kB SEAP reporter activity: 1.22

## CC(C)CC(NC(=O)C(CCc1ccccc1)NC(=O)CN1CCOCC1)C(=O)NC(Cc1ccccc1)C(=O)NC(CC(C)C)C(=O)C1(C)CO1 (centres undefined)
RAW-Dual [2]; [6]
  NF-kB SEAP reporter activity: 2.33
RAW-Dual [2]; [7]
  NF-kB SEAP reporter activity: 0.832

## CC(C)CC(NC(=O)C(CCc1ccccc1)NC(=O)CN1CCOCC1)C(=O)NC(Cc1ccccc1)C(=O)NC(CC(C)C)C(=O)C1(C)CO1 (centres undefined) (library stock concentration (final ~1000-fold dilution): 10 mM)
RAW-Dual [1]; agonist: LPS (TLR4) 0.1 ug/mL
  NF-kB SEAP reporter activity: 0.318
RAW-Dual [1]; [3]
  NF-kB SEAP reporter activity: 1.18
RAW-Dual [1]; [4]
  NF-kB SEAP reporter activity: 0.683
RAW-Dual [1]; [5]
  NF-kB SEAP reporter activity: 0.456

## CCc1c(N(CC)C2CCOCC2)cc2oc(C3CCN(C(C)C)CC3)cc2c1C(=O)NCc1c(C)cc(C)[nH]c1=O
RAW-Dual [2]; [6]
  NF-kB SEAP reporter activity: 1.34
RAW-Dual [2]; [7]
  NF-kB SEAP reporter activity: 1.04

## CCc1c(N(CC)C2CCOCC2)cc2oc(C3CCN(C(C)C)CC3)cc2c1C(=O)NCc1c(C)cc(C)[nH]c1=O (library stock concentration (final ~1000-fold dilution): 10 mM)
RAW-Dual [1]; agonist: LPS (TLR4) 0.1 ug/mL
  NF-kB SEAP reporter activity: 1.13
RAW-Dual [1]; [3]
  NF-kB SEAP reporter activity: 0.983
RAW-Dual [1]; [4]
  NF-kB SEAP reporter activity: 1.04
RAW-Dual [1]; [5]
  NF-kB SEAP reporter activity: 0.941

## COCC(NC(=O)c1cnc(C)s1)C(=O)NC(COC)C(=O)NC(Cc1ccccc1)C(=O)C1(C)CO1 (centres undefined)
RAW-Dual [2]; [6]
  NF-kB SEAP reporter activity: 2.34
RAW-Dual [2]; [7]
  NF-kB SEAP reporter activity: 1.21

## COCC(NC(=O)c1cnc(C)s1)C(=O)NC(COC)C(=O)NC(Cc1ccccc1)C(=O)C1(C)CO1 (centres undefined) (library stock concentration (final ~1000-fold dilution): 10 mM)
RAW-Dual [1]; agonist: LPS (TLR4) 0.1 ug/mL
  NF-kB SEAP reporter activity: 0.377
RAW-Dual [1]; [3]
  NF-kB SEAP reporter activity: 1.25
RAW-Dual [1]; [4]
  NF-kB SEAP reporter activity: 0.279
RAW-Dual [1]; [5]
  NF-kB SEAP reporter activity: 0.692

## COc1cc(N2CCN(C)CC2)ccc1Nc1nccc(-c2cn(C)c3cnccc23)n1
RAW-Dual [2]; [6]
  NF-kB SEAP reporter activity: 0.285
RAW-Dual [2]; [7]
  NF-kB SEAP reporter activity: 1.58

## Cc1nc(N)sc1-c1ccnc(Nc2ccc(N3CCOCC3)cc2)n1 (library stock concentration (final ~1000-fold dilution): 10 mM)
RAW-Dual [1]; agonist: LPS (TLR4) 0.1 ug/mL
  NF-kB SEAP reporter activity: 0.713
RAW-Dual [1]; [3]
  NF-kB SEAP reporter activity: 0.256
RAW-Dual [1]; [4]
  NF-kB SEAP reporter activity: 0.401
RAW-Dual [1]; [5]
  NF-kB SEAP reporter activity: 0.522

## CC(C)(O)CNc1nc(Nc2ccnc(C(F)(F)F)c2)nc(-c2cccc(C(F)(F)F)n2)n1
RAW-Dual [2]; [6]
  NF-kB SEAP reporter activity: 1.19
RAW-Dual [2]; [7]
  NF-kB SEAP reporter activity: 1.28

## CC(C)(O)CNc1nc(Nc2ccnc(C(F)(F)F)c2)nc(-c2cccc(C(F)(F)F)n2)n1 (library stock concentration (final ~1000-fold dilution): 10 mM)
RAW-Dual [1]; agonist: LPS (TLR4) 0.1 ug/mL
  NF-kB SEAP reporter activity: 1.51
RAW-Dual [1]; [3]
  NF-kB SEAP reporter activity: 1.61
RAW-Dual [1]; [4]
  NF-kB SEAP reporter activity: 1.09
RAW-Dual [1]; [5]
  NF-kB SEAP reporter activity: 1.59

## CC(C)(O)CNc1ncc(-c2ccnc(Nc3ccnc(Cl)c3)n2)c(CC2CC2)n1 (library stock concentration (final ~1000-fold dilution): 10 mM)
RAW-Dual [1]; agonist: LPS (TLR4) 0.1 ug/mL
  NF-kB SEAP reporter activity: 5.81
RAW-Dual [1]; [3]
  NF-kB SEAP reporter activity: 0.935
RAW-Dual [1]; [4]
  NF-kB SEAP reporter activity: 1.41
RAW-Dual [1]; [5]
  NF-kB SEAP reporter activity: 1.8

## CC(C)(O)CNc1ncc(-c2ccnc(Nc3ccnc(Cl)c3)n2)c(CC2CC2)n1
RAW-Dual [2]; [6]
  NF-kB SEAP reporter activity: 0.784
RAW-Dual [2]; [7]
  NF-kB SEAP reporter activity: 2.07

## CC(C)(O)CNc1ncc(-c2ccnc(Nc3ccncc3)n2)c(CC2CC2)n1 (library stock concentration (final ~1000-fold dilution): 10 mM)
RAW-Dual [1]; agonist: LPS (TLR4) 0.1 ug/mL
  NF-kB SEAP reporter activity: 4.13
RAW-Dual [1]; [3]
  NF-kB SEAP reporter activity: 0.366
RAW-Dual [1]; [4]
  NF-kB SEAP reporter activity: 0.814
RAW-Dual [1]; [5]
  NF-kB SEAP reporter activity: 1.66

## Nc1ncc(-c2ccnc(Nc3ccncc3)n2)c(CC2CC2)n1
RAW-Dual [2]; cytotoxicity flag (confluency mask): cytotoxic (confluency <70% of control), agonist: Imiquimod (TLR7) […]
  NF-kB SEAP reporter activity: 0.641
RAW-Dual [2]; cytotoxicity flag (confluency mask): cytotoxic (confluency <70% of control), agonist: MPLA (TLR4) […]
  NF-kB SEAP reporter activity: 2.13

## Cc1nc(N)sc1-c1ccnc(Nc2ccc(N3CCOCC3)cc2)n1
RAW-Dual [2]; [6]
  NF-kB SEAP reporter activity: 0.996
RAW-Dual [2]; [7]
  NF-kB SEAP reporter activity: 1.39
